Test results as given in PubChem BioAssay AID1345082 (National Center for Advancing Translational Sciences (NCATS), 2018).
The whole screen tested about 94,000 compounds, of which about 4,000 (4.3%) were called active. Entries that show only a call come without a potency. Inconclusive results (about 29%) are left out. The sample holds actives, similar compounds and a random draw of the others, so the mix is not that of the screen. Calls follow the shape of the dose curve; as a rule, active = well fitted inhibition curve with a large enough effect; inconclusive = small, poorly fitted or top-dose-only effect; inactive = no such curve, though single readings can be large or run the other way.

Assay: Cytotoxic Profiling in NIH 3T3 Cell Line of Diverse Libraries Using Quantitative High-Throughput Screening; also: nearly all actives have a fitted effect of over 55% in size
Details: NIH 3T3 viability, CellTiter-Glo ATP luminescence, 48-72 h; series mostly up to 96.7 µM
Summary of the method: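 Viability of NIH 3T3 cells after 48 or 72 hr compound treatment at 37 °C was assessed by CellTiter-Glo, with luminescence imaged following a 10 min room-temperature step.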
Potency is read from the fitted curve at half-maximal effect.

| SMILES | Potency |
| --- | --- |
| CN1C(=O)CCC2(CNC(=O)c3ccoc3)CCCC=C12 (configuration not stated) | inactive |
| Cc1cc(C2CCCN2C(=O)c2ccccc2)on1 (configuration not stated) | inactive |
| CC[C@H]1CN(C(=O)Nc2ccccc2)CC[C@H]1CC(=O)Nc1ccccc1 | inactive |
| Cc1nn2c(c1-c1ccccc1-c1ccccc1)N(CC1CC1)CCC2 | 3.16 µM (active) |
| COc1cc(SC)ccc1C(=O)N[C@@H]1C=C(C(=O)N[C@@H](Cc2cccs2)C(N)=O)C[C@@H](O)[C@@H]1O | inactive |
| Cc1ccccc1CNC(=O)CN1C(=O)C2(CCNCC2)Nc2ccccc21 | inactive |
| CCCc1nnc(C[C@@H]2C[C@@H](C(C)C)[C@H](CN3CCC[C@H]3CO)C=C2C)o1 | 50.1 µM (active) |
| Cn1ncc2c(C(=O)N3CCC(c4ccccc4)CC3)cc(-c3ccc(F)cc3)nc21 | 39.8 µM (active) |
| CC(C)(C)C(=O)N1CCCC1C(=O)N1CCC(N2Cc3ccccc3C2=O)CC1 (configuration not stated) | inactive |
| COc1cccc(-c2cc(C(=O)Nc3cccc(Cl)c3)c3cnn(C)c3n2)c1 | inactive |
| CCN1CCN(CCNC(=O)C2Cn3cccc3C(=O)N2Cc2cccnc2)CC1 (configuration not stated) | inactive |
| CCCCC(=O)N1CCC(OC2CCN(S(C)(=O)=O)CC2)CC1 | inactive |
| Cc1oc2c(c1C(=O)NCCN1CCCC1)CN(Cc1ccc(F)cc1)CC2 | inactive |
| COC(=O)[C@@H]1Cc2c([nH]c3ccccc23)[C@H]2C[C@H](NCCNC(C)=O)C[C@@H](c3ccc(C)cc3)N21 | 25.1 µM (active) |
| O=C(Cn1nc2c(cc1=O)CCCC2)NCc1cccc(F)c1 | inactive |
| CC(C)C(=O)N1CCC(OC2CCN(Cc3ccccc3)CC2)CC1 | inactive |
| Cc1nn(CCC#N)c(C)c1[C@@H]1C=C[C@@H](NS(=O)(=O)c2ccccc2)C1 | 25.1 µM (active) |
| COc1ccc(CNC(=O)[C@@H]2Cc3cn(Cc4ccncc4)c4cccc(c34)[C@H](CC(C)C)N2)cc1 | 79.4 µM (active) |
| CCn1nc(C)cc1C(=O)N[C@H]1[C@H](O)[C@H](O)C[C@@H]1c1cccnc1 | inactive |
| Cc1nc(C(C)C)ncc1C(=O)N1CCN(C)C2(CCNC(=O)CC2)C1 (configuration not stated) | inactive |
| COc1ccc(CC(=O)N2CCC[C@@H]2C(=O)N2CCC(N3CCOC3=O)CC2)cc1 | inactive |
| CN1C[C@@H]2CC[C@H](C1)N(Cc1cccc(OCCN3CCOCC3)c1)C2 | inactive |
| O=C(Nc1ccccc1)C1CN(S(=O)(=O)c2cccnc2)CC12CCCCC2 (configuration not stated) | inactive |
| Cc1ccccc1S(=O)(=O)N1C[C@@H]2CCCN3CCC[C@@H]([C@H]23)[C@H]1CCCC(=O)N1CCOCC1 | inactive |
| CCOc1cc(=O)n2c(c1C(=O)NCCc1ccccc1)CCCCC2 | inactive |

| SMILES | Potency |
| --- | --- |
| Cc1ccccc1C(=O)N1CCC2(CC1)OCC(C(=O)N1CCOCC1)N2C(=O)c1cccc(F)c1 (configuration not stated) | inactive |
| O=C(Cc1ccc(F)cc1)NC1CCN(c2nc3ncccc3o2)C1 (configuration not stated) | inactive |
| O=C(c1ccc(Cl)cc1)N1CCCC2(CNc3ncccc3[S+](=O)([O-])N2)C1 (configuration not stated) | inactive |
| Cc1cccc(C)c1-c1nc(C(=O)N2CCN(c3ncccn3)CC2)n2ccccc12 | 39.8 µM (active) |
| O=c1cc(-c2cccnc2)oc2c(-c3cccc(CO)c3)nccc12 | 31.6 µM (active) |
| COc1ccc(F)cc1S(=O)(=O)N1[C@@H]2CC[C@H]1CC(NC(=O)c1ccc(F)cc1)C2 (some centres not stated) | inactive |
| CC(C)(C)CC(=O)Nc1ccc2c(N3CCOCC3)ncnc2c1 | inactive |
| COc1ccc2cc(-c3[nH]ncc3CN3CCN(c4cccc(C)n4)CC3)ccc2c1 | 28.2 µM (active) |
| COc1ccc(C(=O)N2CCC(N3C[C@H](O)C[C@H]3C(=O)NC3CCCCC3)CC2)cn1 | inactive |
| COCC(=O)N[C@@H]1CN(Cc2ccc(F)c(OC)c2)C[C@H]1CO | inactive |
| COc1ccccc1C(=O)N1CCc2nnc([C@@H]3C[C@@H](O)CN3C)n2CC1 | inactive |
| CC1(C(=O)NCc2ccc3c(c2)OCO3)CCc2cnc(NCc3ccccc3)nc21 (configuration not stated) | 3.16 µM (active) |
| Cc1ccc(OCc2nc(C3CCN(C(=O)c4noc(C)c4CN4CCCCC4)CC3)no2)cc1 | 31.6 µM (active) |
| O=C(Cn1nc2c(cc1=O)CCCC2)NC1CCCc2c1[nH]c1c(Cl)cccc21 (configuration not stated) | inactive |
| O=C(NC1CCCc2c1[nH]c1ccc(F)cc21)c1ccccn1 (configuration not stated) | inactive |
| O=C(NC1CCOC1)c1ccc2oc(-c3ccc(C(F)(F)F)cc3)nc2c1 (configuration not stated) | inactive |
| COCCNc1ncc(C(=O)O)c(C)n1 | inactive |
| O=C(Nc1cccc(Cl)c1)[C@@H]1C[C@@H](c2ccc(F)cc2)N([S+](=O)([O-])c2cccnc2)C1 | 35.5 µM (active) |
| O=C(NC1CCN(c2cc(-c3ccc(F)cc3)[nH]n2)C1)c1cc2ccccc2[nH]1 (configuration not stated) | 39.8 µM (active) |
| COc1ccc(-c2ccccc2C(=O)N2CCC(NC(=O)Cc3ccc(F)cc3)CC2)nn1 | inactive |
| CC(C)C(=O)NCC12CCC=C1N(C)C(=O)CC2 (configuration not stated) | inactive |
| CC(C)(C)c1coc([C@@H]2COCCN2Cc2ccc(F)cc2)n1 | inactive |
| Oc1ccccc1CN1CCOC[C@H]1c1ncc(-c2ccc(C(F)(F)F)cc2)[nH]1 | 50.1 µM (active) |
| O=C(NCCCc1ccccc1)C1CCc2nnc(-c3cccc(C(F)(F)F)c3)n21 (configuration not stated) | inactive |
| CC(C)N1CC2(C1)C(=O)N(CCCN1CCCC1=O)C(=O)[C@@H]1C[C@@H](O)CN12 | inactive |

| SMILES | Potency |
| --- | --- |
| Cc1nc(C(=O)N2CC[C@H](N3CCN(C)CC3)[C@H](CCCO)C2)cs1 | inactive |
| CCOc1cc(C(=O)N2CCCN(c3cc(-c4ccccc4)[nH]n3)CC2)cc(OCC)c1OCC | inactive |
| CC(C)NC(=O)C1(CCO)CC12CCOCC2 (configuration not stated) | inactive |
| c1cc(-c2ccc3c(c2)OCCCO3)n2ncnc2n1 | inactive |
| O=C(NCC(F)F)[C@@H]1CCCN1c1nccc(Nc2ccccc2Cl)n1 | inactive |
| Cc1noc(C)c1[S+](=O)([O-])N1CCn2c(nnc2-c2ccccc2)C1 | inactive |
| Cc1cc(Cn2cc3c4c(cccc42)[C@H](CC(C)C)N[C@H](C(=O)N2CCCCCC2)C3)no1 | 31.6 µM (active) |
| Cc1nc(-c2c3n(c(=O)n(CC(=O)Nc4ccccc4C)c2=O)CCCCC3)no1 | inactive |
| CCOc1ccc(C(=O)N2C[C@@H](CO)[C@H](c3ccncc3)C2)cc1 | inactive |
| O=C(CN1CCC2(CC1)NC(=O)CC2C(=O)O)NCCc1ccc(F)cc1 (configuration not stated) | inactive |
| CC(=O)N1CCC2(CC1)CN(C(=O)Cc1cccc(Cl)c1)CCO2 | inactive |
| COc1ccc(C(=O)NCc2nnc3ccc(-c4ccc(C)cc4)nn23)cc1F | inactive |
| Cc1ccccc1CNC[C@H]1O[C@@H]2C[C@@H](CC(=O)NC(C)C)O[C@@H]2[C@@H]1O | inactive |
| O=C(Cc1ccc(F)cc1)NC1CCN(c2cc(-c3ccc(Cl)cc3)[nH]n2)CC1 | inactive |
| COCCn1c2c(c(=O)n1-c1ccccc1)CCN(Cc1cccc(C#N)c1)C2 | 100 µM (active) |
| CC(C)NC(=O)C(C)[C@@H]1CC[C@@]2(C)CC[C@H](N[S+](C)(=O)[O-])[C@@H](C)[C@@H]2[C@H]1O (some centres not stated) | inactive |
| CCCOc1cc(C)c2c(c1C)C[C@H](C(C)C(=O)N1CCOCC1)CC2 (some centres not stated) | inactive |
| O=C(NCc1ccc(F)c(F)c1)c1ccc2nnc(-c3cccnc3)n2c1 | inactive |
| O=C1CO[C@H]2CN(C3CCC3)C[C@H]2N1Cc1ccc(OC(F)(F)F)cc1 | 89.1 µM (active) |
| COc1cc(C)c(CN2CCN3C(=O)CNC(=O)C3C2)cc1C(C)C (configuration not stated) | inactive |
| O=C(Cn1ccnc1)N1CCC(c2noc(-c3ccncc3)n2)C1 (configuration not stated) | inactive |
| c1cncc(-c2noc(C3CCCN(Cc4cc5n(n4)CCNC5)C3)n2)c1 (configuration not stated) | inactive |
| COCCNc1ncnc2c1CN(C1CCCNCC1)C(=O)CN2C (configuration not stated) | inactive |
| COc1ccccc1C(=O)NCc1ccnc2[nH]ccc12 | inactive |
| O=C(NC1CCN(c2cc(-c3ccccc3)[nH]n2)CC1)c1cccs1 | inactive |

| SMILES | Potency |
| --- | --- |
| Cn1ncc2c(C(=O)NCc3cccnc3)cc(C(C)(C)C)nc21 | 44.7 µM (active) |
| Cc1ccc(-c2cc(N3CCC(CNC(=O)c4ccc(N(C)C)cc4)CC3)n[nH]2)cc1 | inactive |
| COc1cccc(NC(=O)c2c(OC)cc(=O)n3c2CCCC3)c1 | inactive |
| O=C(NCCn1cnc2ccccc2c1=O)C1CC(=O)N(c2n[nH]c3ccccc23)C1 (configuration not stated) | inactive |
| CS(=O)(=O)N1Cc2ccccc2CC2(CCN(Cc3ccncc3)C2)C1 (configuration not stated) | inactive |
| Cn1ncc2c(C(=O)NCC#N)cc(-c3cccc(C(F)(F)F)c3)nc21 | inactive |
| COc1ccccc1-c1ccc(C(=O)O)cc1 | inactive |
| O=C(c1ccc(F)cc1)N1CCC[C@H]1c1nc(-c2ccccc2Cl)no1 | inactive |
| CC1=C[C@@H](CNC(C)C)[C@H](C(C)C)C[C@H]1Cc1nnc(-c2ccc(N(C)C)cc2)o1 | 31.6 µM (active) |
| COc1cccc(-c2ccc(CN3CCCC3C(=O)NCc3ccccc3Cl)cc2)c1 (configuration not stated) | 39.8 µM (active) |
| O=C(CCn1cncn1)N1CCc2[nH]nc(-c3cccc4ccccc34)c2C1 | inactive |
| CN(C)c1ccc(CN2CCOC[C@H]2c2ncc(-c3cccc(F)c3)[nH]2)cc1 | inactive |
| CCCNc1cc(N2CCC(CCC(=O)Nc3ccc(C)cc3)CC2)ncn1 | inactive |
| C[S+](=O)([O-])N1Cc2ccccc2OC2(CCN(C(=O)Cc3cccc(O)c3)CC2)C1 | inactive |
| COc1ccc(CCNC(=O)c2nnn3cc(-c4ccccc4)[nH]c(=O)c23)cc1OC | inactive |
| Cc1ccc(-c2cccc(CN3CCCC3C(=O)NCc3ccc(C(F)(F)F)cc3)c2)cc1Cl (configuration not stated) | 31.6 µM (active) |
| CC(=O)NC1(C)CCN(Cc2cnc(-c3ccc4c(ccn4C)c3)s2)CC1 | inactive |
| COc1ccccc1Oc1ncccc1CNC(=O)c1ccc2n[nH]nc2c1 | inactive |
| O=C(Nc1ccc2ncnc(N3CCCCC3)c2c1)c1ccc2c(c1)OCO2 | inactive |
| Cn1cnnc1CC1CCCN(C(=O)c2ccsc2)C1 (configuration not stated) | inactive |
| CCOC(=O)C1CCCN(C(=O)c2ccc3oc(-c4ccccn4)nc3c2)C1 (configuration not stated) | inactive |
| COc1ccc(C(=O)N2C[C@@H](CO)[C@H](c3ccncc3)C2)cc1F | inactive |
